In the supplement of paper PMC10849652:
Targets with a hit are over-represented here; the source holds about 8,800 in all. About 0.5% of all pairs of compound and target were hits.

Columns and labels:
Test in all cases: log2 fold change, soluble protein after heating vs DMSO (PISA); higher = thermal stabilisation; K562 lysate, 10 uM; active = over 0.2 and 3.5 SD of the protein, either way, in both replicates (recomputed)
alvocidib = compound: CN1CC[C@H](c2c(O)cc(O)c3c(=O)cc(-c4ccccc4Cl)oc23)[C@H](O)C1 [alvocidib]
Method in brief: (§1)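 Dounce homogenisation of K562 pellets in PBS pH 7.4 with 1 mM MgCl2 produced a crude extract, used at 1 mg/mL protein. Exposure to 10 μM compound lasted 30 min, and aliquots were then heated for 3 min across 48°C-58°C, pooled and brought to 0.5% NP-40 at 4°C. The supernatant after 21,000xg for 90 min was quantified by TMTpro 16plex LC-MS/MS with channel sums equalised. Duplicate values are given as log-two fold change in thermal stability relative to solvent controls.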

Tubastatin A = compound: CN1CCc2c(c3ccccc3n2Cc2ccc(C(=O)NO)cc2)C1 [Tubastatin A]
Method in brief: as §1

[1] = compound: CNC(=O)C1=CC=CC=C1NC2=NC(=NC=C2Cl)NC3=C(C=C(C=C3)N4CCOCC4)OC
Method in brief: as §1

defactinib = compound: CNC(=O)c1ccc(Nc2ncc(C(F)(F)F)c(NCc3nccnc3N(C)S(C)(=O)=O)n2)cc1 [defactinib]
Method in brief: as §1

[2] = compound: CNc1nc(-c2ccc3c(N)n[nH]c3c2)cc(N2C[C@@H](C(=O)NC3CCCCC3)CC[C@H]2C)n1
Method in brief: as §1

encorafenib = compound: COC(=O)N[C@@H](C)CNc1nccc(-c2cn(C(C)C)nc2-c2cc(Cl)cc(NS(C)(=O)=O)c2F)n1 [encorafenib]
Method in brief: as §1

[3] = compound: COC(=O)[C@H](CCSC)NC(=O)C1=C(C=C(C=C1)NC[C@H](CS)N)C2=CC=CC=C2
Method in brief: as §1

alisertib = compound: COc1cc(Nc2ncc3c(n2)-c2ccc(Cl)cc2C(c2c(F)cccc2OC)=NC3)ccc1C(=O)O [alisertib]
Method in brief: as §1

[4] = compound: COc1cc2nc(-c3cc(F)ccc3O)nc(N[C@@H]3CNC[C@H]3C(C)(C)O)c2cc1OC
Method in brief: as §1

gefitinib = compound: COc1cc2ncnc(Nc3ccc(F)c(Cl)c3)c2cc1OCCCN1CCOCC1 [gefitinib]
Method in brief: as §1

Measured: log2 fold change

RAD51C (UniProt O43502)
inactive: alvocidib 0.061 | Tubastatin A -0.081 | [1] 0.002 | defactinib 0.035 | [2] 0.072 | encorafenib -0.058 | [3] 0.004 | alisertib -0.005 | [4] 0.047 | gefitinib -0.016

REL isoform 2 (UniProt Q04864)
UniProt Q04864, sequence (Q04864 whole entry, looked up): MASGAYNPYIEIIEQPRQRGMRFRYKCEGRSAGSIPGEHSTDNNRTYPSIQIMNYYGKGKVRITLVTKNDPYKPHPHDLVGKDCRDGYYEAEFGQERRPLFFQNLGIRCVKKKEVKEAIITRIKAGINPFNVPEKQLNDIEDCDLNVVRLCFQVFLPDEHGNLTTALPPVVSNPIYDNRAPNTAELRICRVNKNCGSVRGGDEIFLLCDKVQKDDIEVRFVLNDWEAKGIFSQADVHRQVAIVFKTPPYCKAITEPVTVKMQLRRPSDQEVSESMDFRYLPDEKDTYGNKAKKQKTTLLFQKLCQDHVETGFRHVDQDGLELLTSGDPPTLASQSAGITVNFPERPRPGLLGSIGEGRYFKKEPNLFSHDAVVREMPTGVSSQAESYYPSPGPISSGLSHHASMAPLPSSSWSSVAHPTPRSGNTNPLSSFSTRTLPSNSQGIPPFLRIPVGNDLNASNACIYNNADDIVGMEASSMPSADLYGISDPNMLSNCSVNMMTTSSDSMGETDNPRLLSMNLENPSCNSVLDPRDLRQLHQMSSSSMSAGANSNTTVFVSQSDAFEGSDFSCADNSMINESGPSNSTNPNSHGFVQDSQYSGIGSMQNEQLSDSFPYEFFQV
inactive: alvocidib 0.061 | Tubastatin A -0.126 | [1] 0.003 | defactinib 0.023 | [2] -0.056 | encorafenib 0.012 | [3] 0.029 | alisertib -0.003 | [4] -0.019 | gefitinib 0.029

RAB8B (UniProt Q92930)
UniProt Q92930, sequence (Q92930 whole entry, looked up): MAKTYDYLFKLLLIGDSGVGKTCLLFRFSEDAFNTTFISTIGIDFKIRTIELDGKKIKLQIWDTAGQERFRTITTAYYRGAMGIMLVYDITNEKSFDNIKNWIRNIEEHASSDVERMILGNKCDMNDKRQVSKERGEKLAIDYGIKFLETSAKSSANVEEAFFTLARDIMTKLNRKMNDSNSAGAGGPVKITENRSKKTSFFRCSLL
inactive: alvocidib 0.037 | Tubastatin A 0.034 | [1] -0.011 | defactinib -0.016 | [2] -0.026 | encorafenib -0.002 | [3] -0.045 | alisertib 0.016 | [4] 0.015 | gefitinib 0.115

RABL3 (UniProt Q5HYI8)
inactive: alvocidib -0.023 | Tubastatin A -0.193 | [1] 0.154 | defactinib 0 | [2] -0.021 | encorafenib 0.02 | [3] -0.01 | alisertib -0.036 | [4] -0.038 | gefitinib 0.005

SDHA (UniProt P31040)
UniProt P31040, sequence (P31040 whole entry, looked up): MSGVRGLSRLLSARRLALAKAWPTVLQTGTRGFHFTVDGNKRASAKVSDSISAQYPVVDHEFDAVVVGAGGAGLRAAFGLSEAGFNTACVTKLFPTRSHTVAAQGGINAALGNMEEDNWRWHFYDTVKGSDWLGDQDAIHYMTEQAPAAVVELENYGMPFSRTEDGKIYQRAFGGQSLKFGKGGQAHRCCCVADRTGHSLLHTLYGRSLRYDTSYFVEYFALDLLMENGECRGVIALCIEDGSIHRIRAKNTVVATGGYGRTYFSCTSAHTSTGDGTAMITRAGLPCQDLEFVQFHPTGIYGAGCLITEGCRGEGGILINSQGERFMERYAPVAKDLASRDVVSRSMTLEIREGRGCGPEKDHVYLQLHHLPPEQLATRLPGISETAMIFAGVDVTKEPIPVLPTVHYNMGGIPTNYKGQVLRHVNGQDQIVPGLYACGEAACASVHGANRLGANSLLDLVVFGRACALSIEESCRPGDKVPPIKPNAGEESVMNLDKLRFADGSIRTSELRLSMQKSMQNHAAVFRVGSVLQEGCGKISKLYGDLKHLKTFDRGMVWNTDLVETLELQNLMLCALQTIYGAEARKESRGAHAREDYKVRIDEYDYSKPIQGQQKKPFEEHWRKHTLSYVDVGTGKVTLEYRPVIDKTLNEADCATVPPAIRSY
inactive: alvocidib -0.004 | Tubastatin A -0.012 | [1] 0 | defactinib -0.04 | [2] 0.002 | encorafenib -0.023 | [3] -0.04 | alisertib -0.023 | [4] -0.014 | gefitinib -0.031

RFC3 (UniProt P40938)
inactive: alvocidib -0.008 | Tubastatin A -0.142 | [1] 0.024 | defactinib 0.036 | [2] -0.014 | encorafenib 0.002 | [3] -0.005 | alisertib 0.007 | [4] 0.029 | gefitinib -0.075

RBM5 (UniProt P52756)
inactive: alvocidib -0.226 | Tubastatin A -0.059 | [1] 0.021 | defactinib 0.01 | [2] 0.028 | encorafenib 0.044 | [3] 0.134 | alisertib -0.035 | [4] 0.182 | gefitinib 0.18

SDHC (UniProt Q99643)
inactive: alvocidib -0.114 | Tubastatin A -0.056 | [1] 0.047 | defactinib 0.146 | [2] 0.097 | encorafenib 0.034 | [3] 0.055 | alisertib 0.018 | [4] -0.007 | gefitinib 0.011

RPL28 (UniProt P46779)
inactive: alvocidib 0.03 | Tubastatin A 0.006 | [1] -0.009 | defactinib -0.018 | [2] 0.036 | encorafenib 0.012 | [3] -0.014 | alisertib 0.011 | [4] -0.005 | gefitinib -0.058

RBBP7 isoform 2 (UniProt Q16576)
inactive: alvocidib -0.005 | Tubastatin A -0.004 | [1] -0.021 | defactinib -0.023 | [2] -0.028 | encorafenib 0.03 | [3] -0.034 | alisertib 0.03 | [4] -0.003 | gefitinib 0.002

RDX (UniProt P35241)
UniProt P35241, sequence (P35241 whole entry, looked up): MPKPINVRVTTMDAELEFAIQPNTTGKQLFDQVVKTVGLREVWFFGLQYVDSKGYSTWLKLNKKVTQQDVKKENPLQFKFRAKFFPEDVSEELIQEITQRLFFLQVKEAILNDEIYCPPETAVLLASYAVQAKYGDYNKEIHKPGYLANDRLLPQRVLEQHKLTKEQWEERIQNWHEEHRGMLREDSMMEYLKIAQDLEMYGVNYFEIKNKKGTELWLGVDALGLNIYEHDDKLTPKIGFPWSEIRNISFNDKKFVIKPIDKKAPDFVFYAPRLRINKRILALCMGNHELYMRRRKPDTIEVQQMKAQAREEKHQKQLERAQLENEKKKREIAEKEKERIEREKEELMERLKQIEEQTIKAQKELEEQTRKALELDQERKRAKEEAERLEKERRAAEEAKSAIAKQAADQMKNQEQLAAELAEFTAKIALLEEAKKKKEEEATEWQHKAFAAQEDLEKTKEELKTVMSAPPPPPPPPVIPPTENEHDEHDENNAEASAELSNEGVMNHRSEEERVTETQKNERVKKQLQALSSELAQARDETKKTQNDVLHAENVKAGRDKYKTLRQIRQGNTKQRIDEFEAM
inactive: alvocidib 0.116 | Tubastatin A 0.042 | [1] -0.002 | defactinib -0.009 | [2] 0.034 | encorafenib -0.047 | [3] -0.033 | alisertib -0.018 | [4] 0 | gefitinib 0.013

RASA2 (UniProt Q15283)
inactive: alvocidib 0 | Tubastatin A -0.078 | [1] 0.019 | defactinib 0.053 | [2] -0.064 | encorafenib -0.059 | [3] 0.113 | alisertib -0.003 | [4] -0.008 | gefitinib -0.003

RABGGTB (UniProt P53611)
inactive: alvocidib -0.015 | Tubastatin A -0.043 | [1] -0.025 | defactinib 0.031 | [2] -0.021 | encorafenib 0.044 | [3] 0.065 | alisertib 0.005 | [4] 0.002 | gefitinib -0.002

SAR1B (UniProt Q9Y6B6)
inactive: alvocidib 0.032 | Tubastatin A 0.176 | [1] 0.199 | defactinib 0.05 | [2] 0.147 | encorafenib 0.203 | [3] 0.052 | alisertib 0.128 | [4] 0.145 | gefitinib 0.015

RAP1GAP isoform 4 (UniProt P47736)
inactive: alvocidib 0.01 | Tubastatin A -0.138 | [1] 0.06 | defactinib 0.012 | [2] -0.027 | encorafenib 0.022 | [3] 0.01 | alisertib 0.024 | [4] 0.008 | gefitinib 0.026

RIOK2 (UniProt Q9BVS4)
inactive: alvocidib -0.021 | Tubastatin A -0.098 | defactinib 0.105 | [2] 0.127 | encorafenib -0.025 | [3] 0.029 | alisertib -0.005 | [4] -0.051 | gefitinib -0.011
active: [1] 0.438

SCO1 (UniProt O75880)
UniProt O75880, sequence (O75880 whole entry, looked up): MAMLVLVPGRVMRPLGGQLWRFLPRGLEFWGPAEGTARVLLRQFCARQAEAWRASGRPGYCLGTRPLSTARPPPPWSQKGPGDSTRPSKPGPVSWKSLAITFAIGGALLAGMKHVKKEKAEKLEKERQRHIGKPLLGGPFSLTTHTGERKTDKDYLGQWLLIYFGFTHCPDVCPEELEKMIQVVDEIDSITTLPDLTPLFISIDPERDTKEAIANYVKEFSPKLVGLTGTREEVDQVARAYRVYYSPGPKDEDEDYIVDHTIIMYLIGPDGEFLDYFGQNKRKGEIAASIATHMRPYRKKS
inactive: alvocidib 0.002 | Tubastatin A -0.031 | [1] -0.051 | defactinib -0.004 | [2] 0.053 | encorafenib -0.004 | alisertib -0.096 | [4] 0.014 | gefitinib -0.015
active: [3] -0.57

RTN4IP1 (UniProt Q8WWV3)
UniProt Q8WWV3, sequence (Q8WWV3 whole entry, looked up): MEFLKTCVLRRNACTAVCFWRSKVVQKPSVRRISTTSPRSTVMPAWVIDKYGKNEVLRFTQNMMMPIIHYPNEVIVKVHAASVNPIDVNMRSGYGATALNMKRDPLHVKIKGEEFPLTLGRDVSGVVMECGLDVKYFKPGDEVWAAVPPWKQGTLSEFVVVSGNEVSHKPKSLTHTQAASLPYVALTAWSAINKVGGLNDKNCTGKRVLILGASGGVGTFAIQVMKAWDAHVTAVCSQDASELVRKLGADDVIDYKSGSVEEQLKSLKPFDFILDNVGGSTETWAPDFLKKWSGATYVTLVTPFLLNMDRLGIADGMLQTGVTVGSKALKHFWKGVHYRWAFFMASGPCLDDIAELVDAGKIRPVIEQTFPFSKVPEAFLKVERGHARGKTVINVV
inactive: alvocidib 0.042 | Tubastatin A -0.079 | [1] 0.036 | defactinib -0.014 | [2] 0 | encorafenib -0.021 | [3] 0.003 | alisertib -0.111 | [4] 0.019 | gefitinib 0.196

RNASEH2B (UniProt Q5TBB1)
UniProt Q5TBB1, sequence (Q5TBB1 whole entry, looked up): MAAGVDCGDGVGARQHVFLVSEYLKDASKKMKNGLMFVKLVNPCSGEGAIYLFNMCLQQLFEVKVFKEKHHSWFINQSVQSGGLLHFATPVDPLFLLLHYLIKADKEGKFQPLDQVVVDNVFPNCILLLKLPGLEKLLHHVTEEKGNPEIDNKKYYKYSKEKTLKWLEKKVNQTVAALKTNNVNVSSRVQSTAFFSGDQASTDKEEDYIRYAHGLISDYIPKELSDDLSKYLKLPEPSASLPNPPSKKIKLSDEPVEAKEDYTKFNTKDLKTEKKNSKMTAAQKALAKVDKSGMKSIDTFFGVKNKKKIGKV
inactive: alvocidib 0.05 | Tubastatin A -0.046 | [1] -0.003 | defactinib 0.092 | [2] -0.021 | encorafenib 0.035 | alisertib -0.031 | [4] -0.038 | gefitinib -0.031
active: [3] 0.338

RHAG (UniProt Q02094)
inactive: alvocidib -0.133 | Tubastatin A 0.031 | [1] 0.043 | defactinib -0.043 | [2] 0.037 | encorafenib 0.016 | [3] 0.02 | alisertib -0.004 | [4] 0.046 | gefitinib -0.051

RDH11 (UniProt Q8TC12)
inactive: alvocidib -0.071 | Tubastatin A 0.031 | [1] 0.011 | defactinib 0 | [2] 0.1 | encorafenib 0.092 | [3] 0.149 | alisertib -0.009 | [4] 0.082 | gefitinib -0.019

RPS4X (UniProt P62701)
inactive: alvocidib 0.039 | Tubastatin A 0.032 | [1] -0.03 | defactinib -0.027 | [2] 0.029 | encorafenib -0.036 | [3] 0.063 | alisertib 0.004 | [4] 0.002 | gefitinib -0.028

SCML2 (UniProt Q9UQR0)
UniProt Q9UQR0, sequence (Q9UQR0 whole entry, looked up): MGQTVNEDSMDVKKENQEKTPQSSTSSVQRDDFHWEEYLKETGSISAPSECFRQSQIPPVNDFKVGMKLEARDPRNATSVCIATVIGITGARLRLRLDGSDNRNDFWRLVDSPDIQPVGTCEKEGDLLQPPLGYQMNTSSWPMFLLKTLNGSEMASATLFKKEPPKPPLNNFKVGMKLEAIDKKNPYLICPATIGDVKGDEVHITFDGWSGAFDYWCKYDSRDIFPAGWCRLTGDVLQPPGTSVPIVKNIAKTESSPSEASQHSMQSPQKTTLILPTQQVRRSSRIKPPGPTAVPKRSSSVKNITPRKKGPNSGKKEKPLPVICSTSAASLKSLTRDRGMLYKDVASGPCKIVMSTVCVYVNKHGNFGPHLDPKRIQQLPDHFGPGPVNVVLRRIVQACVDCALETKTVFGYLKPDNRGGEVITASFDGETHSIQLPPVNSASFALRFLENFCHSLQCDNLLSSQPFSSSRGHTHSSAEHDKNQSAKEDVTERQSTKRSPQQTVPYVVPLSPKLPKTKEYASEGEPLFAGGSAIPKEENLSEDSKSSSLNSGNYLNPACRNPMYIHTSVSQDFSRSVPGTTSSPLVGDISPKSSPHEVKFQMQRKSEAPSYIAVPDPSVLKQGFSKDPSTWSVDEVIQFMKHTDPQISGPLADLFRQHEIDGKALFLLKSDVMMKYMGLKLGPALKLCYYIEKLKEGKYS
inactive: alvocidib 0.006 | Tubastatin A -0.204 | [1] 0.031 | defactinib -0.03 | [2] -0.035 | encorafenib 0.01 | [3] 0.18 | alisertib 0.025 | [4] -0.016 | gefitinib -0.053

SEC62 (UniProt Q99442)
UniProt Q99442, sequence (Q99442 whole entry, looked up): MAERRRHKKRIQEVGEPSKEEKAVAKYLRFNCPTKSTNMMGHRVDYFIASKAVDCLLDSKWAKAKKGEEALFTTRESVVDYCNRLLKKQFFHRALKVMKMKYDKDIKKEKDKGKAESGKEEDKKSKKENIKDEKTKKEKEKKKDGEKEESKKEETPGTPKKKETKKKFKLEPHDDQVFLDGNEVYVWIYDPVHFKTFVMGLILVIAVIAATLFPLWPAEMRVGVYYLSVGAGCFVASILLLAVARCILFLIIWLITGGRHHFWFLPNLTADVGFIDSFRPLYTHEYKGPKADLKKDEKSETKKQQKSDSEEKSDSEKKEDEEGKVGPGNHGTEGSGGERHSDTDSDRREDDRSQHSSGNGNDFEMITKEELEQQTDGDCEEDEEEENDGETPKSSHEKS
inactive: alvocidib 0.046 | Tubastatin A 0.07 | [1] 0.019 | defactinib 0.02 | [2] 0.045 | encorafenib -0.012 | [3] -0.084 | alisertib -0.003 | [4] -0.028 | gefitinib 0.004

SAR1A (UniProt Q9NR31)
inactive: alvocidib -0.034 | Tubastatin A 0.153 | [1] 0.03 | defactinib 0.086 | [2] 0.086 | encorafenib 0.152 | [3] 0.084 | alisertib 0.134 | [4] 0.161 | gefitinib 0.156

REXO4 (UniProt Q9GZR2)
inactive: alvocidib 0.089 | Tubastatin A -0.108 | [1] 0.026 | defactinib 0.013 | [2] 0.032 | encorafenib -0.007 | [3] 0.08 | alisertib -0.008 | [4] 0.024 | gefitinib -0.029

RRM1 (UniProt P23921)
inactive: alvocidib -0.004 | Tubastatin A -0.098 | [1] -0.007 | defactinib 0.022 | [2] -0.03 | encorafenib 0.005 | [3] 0.098 | alisertib 0.007 | [4] 0.007 | gefitinib -0.006

RIC1 (UniProt Q4ADV7)
inactive: alvocidib 0.014 | Tubastatin A -0.051 | [1] 0.029 | defactinib -0.12 | [2] 0.02 | encorafenib 0.037 | [3] -0.13 | alisertib 0.017 | [4] -0.073 | gefitinib 0.024

RBM42 (UniProt Q9BTD8)
UniProt Q9BTD8, sequence (Q9BTD8 whole entry, looked up): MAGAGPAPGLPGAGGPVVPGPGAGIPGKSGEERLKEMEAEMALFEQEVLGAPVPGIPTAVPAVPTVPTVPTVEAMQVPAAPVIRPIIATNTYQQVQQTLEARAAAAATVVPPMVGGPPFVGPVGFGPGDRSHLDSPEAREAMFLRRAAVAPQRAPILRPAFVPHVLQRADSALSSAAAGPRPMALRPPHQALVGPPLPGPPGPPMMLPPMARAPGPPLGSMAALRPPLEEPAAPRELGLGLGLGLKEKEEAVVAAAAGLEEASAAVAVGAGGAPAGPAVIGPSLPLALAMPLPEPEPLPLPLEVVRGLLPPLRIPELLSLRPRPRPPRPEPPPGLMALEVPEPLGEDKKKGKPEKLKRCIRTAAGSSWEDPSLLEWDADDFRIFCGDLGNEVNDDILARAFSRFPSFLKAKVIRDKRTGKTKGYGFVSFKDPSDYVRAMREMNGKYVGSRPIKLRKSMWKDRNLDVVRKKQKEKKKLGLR
active: [3] -0.28
inactive: alvocidib -0.036 | Tubastatin A -0.022 | [1] 0.08 | defactinib 0.058 | [2] 0.077 | encorafenib 0.098 | alisertib 0.043 | [4] -0.062 | gefitinib -0.066

RNPS1 (UniProt Q15287)
UniProt Q15287, sequence (Q15287 whole entry, looked up): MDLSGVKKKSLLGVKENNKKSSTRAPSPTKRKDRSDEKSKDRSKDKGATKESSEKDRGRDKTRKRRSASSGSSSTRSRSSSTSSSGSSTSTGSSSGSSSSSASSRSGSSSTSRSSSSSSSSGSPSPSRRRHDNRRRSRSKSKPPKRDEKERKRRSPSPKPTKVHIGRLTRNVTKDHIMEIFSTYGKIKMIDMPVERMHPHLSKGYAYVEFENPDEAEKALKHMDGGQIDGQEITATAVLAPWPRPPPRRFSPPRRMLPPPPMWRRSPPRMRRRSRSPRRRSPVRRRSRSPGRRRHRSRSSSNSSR
inactive: alvocidib -0.043 | Tubastatin A 0.102 | [1] 0.02 | defactinib -0.009 | [2] 0.029 | encorafenib 0.069 | [3] 0.01 | alisertib 0.02 | [4] 0.01 | gefitinib 0.006
